Pf Dd2 inh – qHTS Primary assay for Inhibitors of Plasmodium falciparum Dd2 growth in vitro | P. falciparum Dd2 growth, SYBR Green, 72 h | Potency, µM (top dose mostly 28.9 µM), usual class: inhibitors | 120,000 compounds, 4.3% hits | AID 1347417, 2020; active means well fitted inhibition curve with a large enough effect; further: nearly all actives have a fitted effect of over 65% in size
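Infected erythrocytes (Dd2, 0.3% parasitemia, 2.5% hematocrit final) are added to compound in RPMI-1640/Albumax II medium, grown 72 h at 37C in low oxygen, then lysed with saponin/Triton-X containing SYBR Green and read by fluorescence.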
Large screens that a line does not name were inactive; ! = not confirmed by another sample. The full list was thinned out, with hits kept by preference.

CNC(=O)[C@@H]1CN(C(=O)c2ccc3ncccc3c2)C[C@H]1COC	none
Cc1cccc(C(=O)Nc2c(-c3ccccc3)nc3cc(C)ccn23)c1	none
O=C(NCc1ccc2c(c1)OCO2)c1ccc2c(c1)N(Cc1ccccc1)C(=O)c1ccccc1S2=O (centres undefined)	none
COCc1noc([C@@H]2CN(S(=O)(=O)c3c(C)noc3C)C[C@H]2C(N)=O)n1	none
Cc1nnc(SCC(=O)Nc2ccc(Br)cc2)[nH]c1=O	none
O=C1C2CN(Cc3cc(F)ccc3F)CCC2OCCN1CCc1ccccc1 (centres undefined)	none
COc1ccc(CC(=O)N[C@H]2[C@H](O)[C@H](O)C[C@@H]2c2ccc(C(F)(F)F)cc2)cc1	none
CCOc1ccc(S(=O)(=O)N(CC(=O)NCCSc2ccc(C)cc2)c2ccccc2)cc1	none
O=C(Cn1cc(SCc2ccccc2F)c2ccccc21)N1CCCCC1	none
CCOc1ccccc1NC(=O)c1c(NCc2sccc2C)sc2c1CCCCC2	Pf Dd2 inh 13µM
COc1ccc(CCNC(=O)C2=C(C)C(=O)OC23CCCCC3)c(OC)c1OC	none
CCN(c1ccc(OC)cc1)S(=O)(=O)c1nnc(NC(=O)COc2ccc(F)cc2)s1	none
Cc1ccc(Cc2c(C)nc3c(-c4ccccc4)c(C)[nH]n3c2=O)cc1	none
C=CCn1cc2c3c(cccc31)[C@H](CC(C)C)N[C@H](C(=O)N1CCOCC1)C2	none
Cc1cccc(Cn2c(=O)n(Cc3ccccc3)c(=O)c3oc4ccccc4c32)c1	none
Cc1cc(C)c(CNC(=O)c2cc(-c3ccccc3C)cc3c2OCCN3C(C)C)c(=O)[nH]1	none
CCOC(=O)c1c(C)sc(-c2c(-c3cc(C)ccc3C)[nH]c3c2c(=O)[nH]c(=O)n3C)c1O	none
CC(C)c1ccc(CN2CC[C@@H]3OCC(=O)N(Cc4ccccc4)[C@H]3CC2)cc1	Pf Dd2 inh 10µM
Cc1ccc(-c2nc3cccc(C)n3c2Nc2ccc3c(c2)OCO3)o1	none
COc1ccc(C)cc1NC(=O)N1CCC(OC2CCN(Cc3ccccc3)CC2)CC1	Pf Dd2 inh 11µM
COc1ccc(CC(=O)NCc2nc3cccnc3n2Cc2ccc(C)cc2)cc1	none
Cc1ccc2nc(-c3cccnc3)c(Nc3ccc(C(C)C)cc3)n2c1	none
Cc1cccc(-n2c(=O)c3c(c4cc(C)ccc4n3C)n(CC(=O)Nc3ccccc3C(F)(F)F)c2=O)c1	none
CCN(C(=O)C1CCN(S(=O)(=O)c2ccc3c(c2)CCCN3C(C)=O)CC1)c1cccc(C)c1	Pf Dd2 inh 13µM
Cc1ccc(NC(=O)Cn2cc(C(=O)c3ccco3)c3ccccc32)cc1	Pf Dd2 inh 11.2µM
Cc1cccc(Cn2cc(S(=O)(=O)c3ccccc3)c(=O)c3cc(F)c(N4CCOCC4)cc32)c1	Pf Dd2 inh 8.9µM
O=C1N(CCc2ccccc2)c2ccccc2C12CCN(CC1CC1)C2 (centres undefined)	Pf Dd2 inh 5.01µM!
Cc1cccc(C)c1-n1ncc(C(=O)NCCN2CCN(C)CC2)c1C1CCN(C(=O)OC(C)(C)C)CC1	none
CNC(=O)[C@@H]1C[C@@H](O)CN1C1CCN(C(=O)CCCc2ccccc2)CC1	none
N#Cc1ccccc1CN1CCNc2nc(CNCc3ccc4c(c3)OCO4)n(Cc3ccccc3)c2C1=O	Pf Dd2 inh 6.3µM
Cc1noc(C)c1CC(=O)N1CCN(C(=O)N(C)C)[C@@H]2CS(=O)(=O)C[C@@H]21	none
COc1ccc(CN2C(=O)CO[C@H]3CN(C(C)C)C[C@H]32)cc1	none
CCC(CC)C(=O)Nc1nnc(S(=O)(=O)N2CCc3ccccc32)s1	none
CC(=O)N1C[C@@H]2CCCN3CCC[C@@H]([C@H]23)[C@H]1CCCC(=O)NCCN(C)C	none
Cc1ccccc1Nc1c(-c2ccc(Cl)s2)nc2c(C)cccn12	none
N#Cc1c[nH]c(C(=O)N2CCN(Cc3cn[nH]n3)CC(O)C2)c1 (centres undefined)	none
CCCn1nc(C)c(-c2cc(C(=O)N3CCc4nc5cc(-c6ccccc6)[nH]n5c(=O)c4C3)[nH]n2)c1C	none
CSc1cccc(NC(=O)Cn2c(=O)c(-c3noc(C)n3)c3n(c2=O)CCCCC3)c1	none
O=C1CCCCN1CC(=O)N1CCCC(Nc2ccccc2)C1 (centres undefined)	none
CCOc1ccccc1N(CC(=O)N1CCc2ccccc2C1)S(=O)(=O)c1ccccc1	none
CCOc1ccc(NCc2cccn2-c2nnc(N3CCC(C(=O)NCCc4ccc(OC)c(OC)c4)CC3)s2)cc1	Pf Dd2 inh 7.1µM
CC(C)OCCCNc1ncnc2sc3c(c12)CCCC3	none
COC(=O)CNC(=O)N1CCC(Cc2noc(-c3ccc(OC)cc3)n2)C1 (centres undefined)	none
Cc1cc(S(=O)(=O)N2C[C@@H](F)C[C@H]2C(=O)N2CCCCC2)ccc1F	none
CCn1c(C2CCCN(C(=O)Cc3c[nH]c4ccccc34)C2)nn(C)c1=O (centres undefined)	none
COCC1CN(C(=O)Cn2c(=O)oc3ccccc32)CC12CCNCC2 (centres undefined)	none
O=C(Nc1cc(F)ccc1F)C1CN(S(=O)(=O)c2cccnc2)CC12CCCCC2 (centres undefined)	none
O=C(O)COCC(=O)N1C[C@@H]2C[C@H](C1)c1c(-c3ccc(OC(F)(F)F)cc3)ccc(=O)n1C2	none
Cc1ccc(S(=O)(=O)c2nc(S(=O)(=O)c3ccc(C)cc3)c(NCCCOC(C)C)s2)cc1	Pf Dd2 inh 2.2µM
CCN1C(=O)CCC2(C(=O)Nc3ccc(N4CCOCC4)cc3)CCCC=C12 (centres undefined)	none
CCCNC(=O)NCC1c2cc(OC)c(OC)cc2CCN1C(=O)NCC (centres undefined)	none
CNC(=O)c1cc(-c2cnn(C)c2)cc2c1OCCN2Cc1cccnc1	none
COCC(=O)N1CCC(Oc2ccc(C(=O)N3CCOCC3)cn2)CC1	none
CCc1ccc(NC(=O)CSc2nc(-c3cccc(OC)c3)nc3c2Cc2c(CO)cnc(C)c2O3)cc1	Pf Dd2 inh 3.5µM
Cc1cc(C)c(CNC(=O)c2cc(-c3ccccc3F)cc3c2OCCN3C(C)C)c(=O)[nH]1	none
Cc1ccc(C(NC(=O)Cc2cccs2)C(=O)Nc2ccc(C(C)C)cc2)cc1 (centres undefined)	none
CC1=NOC2(CCN(Cc3ccc(N(C)C)cc3)CC2)C1	Pf Dd2 inh 10µM
O=C(NCCCc1ccccc1)C1CN(Cc2ccccc2)C(=O)N1 (centres undefined)	none
COc1cccc(-c2noc(CC3CCN(C(=O)c4ccccc4C)CC3)n2)c1	none
COc1ccc2[nH]c3c(c2c1)CCNC31CCN(C(=O)C2CCN2C2CCCCC2)CC1 (centres undefined)	Pf Dd2 inh 13µM
CCn1ccc(C(=O)N2C[C@@H](Oc3ccccc3)C[C@H]2C(=O)NC2CC2)n1	none
CCc1cccc(NC(=O)c2cc3c(=O)n(Cc4ccccc4)ccc3nc2C)c1	none
CC1(CNC(=O)c2ccc3c(c2)OCO3)CCOCC1	none
C=Cc1ccc(Cn2c(C(=O)O)c(CNCc3ccccc3)c3ccc(OC)cc32)cc1	Pf Dd2 inh 11.2µM
COc1ccc(-c2cc(C(=O)Nc3c(C(=O)c4ccc(Cl)cc4)oc4ccccc34)no2)cc1	none
CCC(C)NC(=O)C(NC(=O)c1ccccc1F)C1CCN(C(=O)c2ccc(OC)cc2)CC1 (centres undefined)	none
CC(=O)Nc1ccc(S(=O)(=O)N2CCCC(N(C)CCc3ccccn3)C2)cc1 (centres undefined)	none
CCOc1ccc(C(CC(=O)O)N2Cc3ccccc3C2=O)cc1OC (centres undefined)	none
CCOC(=O)c1c(C)oc2nc(C)nc(NCCc3ccc(S(N)(=O)=O)cc3)c12	none
O=C(C1CCN(c2ncnc3c2nc2n3CCCCC2)CC1)N1CCN(c2ccc(F)cc2)CC1	none
COc1ccccc1NC(=O)CC(c1cc(OC)c(OC)c(OC)c1)N1Cc2ccccc2C1=O (centres undefined)	none
